Screens as filed in PubChem BioAssay.
Nrf2 inh: Nrf2 qHTS screen for inhibitors; A549 ARE-Fluc reporter, luciferase luminescence, 18-24 h; Potency, µM (highest dose often 46 µM), without a hit: top-dose activity change, negative = inhibition, hits mostly inhibitors; 360,000 compounds, 2.1% hits; AID 504444, 2011; also: % is scaled to controls: 0 for no effect and ±100 for the full control effect; nearly all actives have a fitted effect of over 60% in size
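A549 ARE_Fluc cells, 5000/well, 5% FBS OPTI-MEM; compounds in dose-response, 18-24 h at 37 °C/5% CO2; CellTiter-Fluor viability read (Ex 405/Em 525), then BugLite luciferase luminescence = Nrf2 activity.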
Rango release inh: qHTS Assay for Inhibitors of RanGTP induced Rango (Ran-regulated importin-beta cargo) - Importin beta complex dissociation | Biochemical FRET Rango-importin beta, RanGTP-induced dissociation | 340,000 compounds, 0.071% hits | AID 540253, 2011 | Potency, µM (series often up to 46.1 µM), for the others: top-dose activity change, negative = inhibition; calls by dose curve; also: % of control where 0% means no effect; nearly all actives have a fitted effect of over 45% in size
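Rango FRET biosensor (snurportin-1 IBB flanked by N-terminal EYFP and C-terminal CFP10) at 0.1 uM, with 0.25 uM importin beta in PBS, 1mM DTT, 0.02% Tween-20, 0.1% BSA. 0.6 uM Ran, 2mM GTP and 0.2 uM RCC1 were then added for 45 min at room temperature. Inhibition read as loss of FRET rise.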
A549 tox: Nrf2 qHTS screen for inhibitors: counterscreen for cytotoxicity | A549 ARE-Fluc cells, CellTiter-Fluor viability, 18-24 h | Potency, µM (titrated, usually from 46 µM), for the others: at the top dose activity change, negative = cytotoxicity, usual class: inhibitors | 390,000 compounds, 0.16% hits | AID 504648, 2011; also: % is scaled to controls: 0 for no effect and ±100 for the full control effect
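Cytotoxicity counterscreen: CellTiter-Fluor fluorescence was measured in A549 ARE_Fluc cells after 18-24 h of compound exposure in a concentration series. The subsequent BugLite luminescent read reports ARE-luciferase activity.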
Nrf2 activator: qHTS of Nrf2 Activators; 410,000 compounds, 0.31% hits; AREc32 ARE-luciferase reporter (MCF7-derived line), luminescence, 24 h; AID 624171, 2012; Potency, µM (doses to about 46.1 µM), for inactives: at the top dose activation, actives largely listed as activators; also: % of control where 0% means no effect; nearly all actives have a fitted effect of over 65% in size
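ARE activation measured as luciferase luminescence (Steady-Glo, 30 min RT) in AREc32_Fluc cells after 24 hr compound exposure at 37 deg C, 5% CO2; cells seeded overnight at 1000/well in OPTI-MEM, 5% FBS.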
Rango-impB inh: qHTS Assay for Inhibitors of Rango (Ran-regulated importin-beta cargo) - Importin beta complex formation | Importin subunit beta-1 (Homo sapiens), Q14974 | Rango CFP/YFP FRET sensor + importin beta, 45 min | Potency, µM (doses to about 92.2 µM), without a hit: top-dose inhibition of complex formation | 340,000 compounds, 0.031% hits; calls by dose curve;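 also: 0% = DMSO wells and 100% = buffer wells lacking importin beta; nearly all actives have a fitted effect of over 15% in size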
Target sequence (Q14974 whole entry, looked up): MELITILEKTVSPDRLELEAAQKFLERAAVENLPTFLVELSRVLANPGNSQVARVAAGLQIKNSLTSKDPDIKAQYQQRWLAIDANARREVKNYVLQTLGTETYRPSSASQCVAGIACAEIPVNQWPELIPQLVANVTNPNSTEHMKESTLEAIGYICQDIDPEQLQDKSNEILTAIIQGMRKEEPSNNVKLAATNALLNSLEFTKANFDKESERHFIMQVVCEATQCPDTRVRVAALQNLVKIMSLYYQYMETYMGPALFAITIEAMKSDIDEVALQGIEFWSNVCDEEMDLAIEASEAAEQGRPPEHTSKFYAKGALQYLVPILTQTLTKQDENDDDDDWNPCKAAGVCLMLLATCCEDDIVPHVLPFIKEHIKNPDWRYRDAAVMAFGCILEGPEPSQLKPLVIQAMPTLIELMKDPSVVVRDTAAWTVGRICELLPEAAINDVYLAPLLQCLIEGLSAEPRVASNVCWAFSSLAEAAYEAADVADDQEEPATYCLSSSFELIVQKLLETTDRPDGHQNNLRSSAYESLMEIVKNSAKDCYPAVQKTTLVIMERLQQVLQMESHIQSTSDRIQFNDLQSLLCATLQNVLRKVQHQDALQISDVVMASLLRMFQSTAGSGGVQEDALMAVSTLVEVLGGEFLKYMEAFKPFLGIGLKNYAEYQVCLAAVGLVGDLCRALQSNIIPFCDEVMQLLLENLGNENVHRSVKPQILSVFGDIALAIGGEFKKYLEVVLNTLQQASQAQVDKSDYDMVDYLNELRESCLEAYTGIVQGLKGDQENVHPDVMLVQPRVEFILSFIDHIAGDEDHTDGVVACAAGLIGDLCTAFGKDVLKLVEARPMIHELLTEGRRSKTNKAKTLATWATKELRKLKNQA
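Inhibition scored from the CFP 486 nm/YFP 530 nm FRET ratio 45 min after adding 0.125 microM importin beta to 50 nM Rango biosensor preincubated 5 min with compound (room temperature, PBS with DTT, Tween-20, BSA). No-importin wells as positive control.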
* = called active by the depositor; ? = inconclusive; nt = no result shown; [ ] = dose if it differs, or a comment. Hits are enriched below; roughly 2.3% of the tested compounds scored in any of these assays. Unless noted, calls follow the shape of the dose curve; as a rule, active = well fitted curve in the direction sought with a large enough effect; inconclusive = small, poorly fitted or top-dose-only effect, or another doubt; inactive = no such curve, though single readings can be large; an effect the other way counts as inactive or inconclusive. Potency is read from the fitted curve at half-maximal effect.

SMILES	Nrf2 inh	Rango release inh	A549 tox	Nrf2 activator	Rango-impB inh
O=C(/C=C/c1ccc(O)cc1)c1ccc(NC2=C(N3CCCCC3)C(=O)c3ccccc3C2=O)cc1	14.6µM*	?	?	6.4%	?
CCOc1cc(C=O)cc(N=Nc2cccc([N+](=O)[O-])c2)c1O	3.3%	8.3%	-11.6%	10µM*	-2.8%
C/C=C(/C)C(=O)O[C@H]1CC(C)=CC(=O)[C@@]2(C)CC[C@@](O)(C(C)C)[C@H]12	-0.7%	nt	-0.5%	nt	nt
CSc1nc(N)nc(SCCS(=O)(=O)c2ccc(Cl)cc2)c1C#N	?	14.5%	-1.0%[1.84 µM]	12.6µM*	5.1%
O=C(NCc1cccs1)c1ccc2ccccc2n1	?	1.2%	-5.0%	2.1%	0.1%
Cc1ccc(S(=O)(=O)N(C)S(=O)(=O)c2ccc(C)cc2)cc1	23.1µM*	14.4%	4.4%	3.7%	-0.7%
CCN(CC)c1ccc(NC(=O)C2CCN(S(=O)(=O)c3c(C)noc3/C=C/c3ccccc3F)CC2)c(C)c1	nt	nt	1.7%	6.7%	nt
Nc1nc2c(Cl)ccc(Cl)c2s1	-4.1%	-9.6%	1.0%	-0.3%	0.7%
c1ccc(Nc2nc3ccccc3n3nnnc23)cc1	-8.9%	20.6µM*	1.9%	25.6%	?
O=C(Nc1nc2c(F)cccc2s1)c1ccc([N+](=O)[O-])o1	15.8%	-8.5%	4.5%	10µM*	-0.6%
O=C(CSc1cn(CCNC(=O)c2cccc(C(F)(F)F)c2)c2ccccc12)Nc1ccc2c(c1)OCCO2	16.4µM*	nt	?	-0.7%	nt
O=C1NC(=S)NC1=Cc1ccc(O)cc1	17.2%	-13.0%	-0.9%	6.3%	?
Cc1csc(SC(C)c2nc3scc(-c4ccccc4)c3c(=O)[nH]2)n1 (centres undefined)	?	-21.1%	-0.8%	0.8%	?
Cc1ccc(Cl)cc1NC(=O)c1ccc(-c2nc(CSc3ccccc3)c(C)o2)cc1	13µM*	nt	-4.4%	-0.2%	nt
Cc1ccc(/C=N/N(C)S(=O)(=O)c2ccc(C)cc2)cc1	25.9µM*	-9.9%	-1.4%	-0.3%	-0.7%
CCOC(=O)/C(=C\C=C\c1ccccc1)NC(=O)c1ccccc1	9.2µM*	-5.7%	-14.7%	6.1%	2.5%
Cc1ccc(NC(=O)C2CCN(S(=O)(=O)c3cc([N+](=O)[O-])ccc3Cl)CC2)nc1	20.6µM*	-2.2%	-16.8%	?	-0.5%
Fc1ccc(CNc2ncnc3nc[nH]c23)cc1	-3.2%	nt	5.5%	nt	nt
O=C(CCN1C(=O)/C(=C/c2ccccc2Cl)SC1=S)NNC(=O)c1ccccc1O	-21.7%	16.2%	-7.2%	-0.5%	1.7%
CC(C)(C)C1N=C(c2ccc3ccccc3c2)OC1=O (centres undefined)	?	0.5%	1.4%	-1.1%	4.0%
CCOC(=O)c1ccc2c(c1)n(CCO)c(C)[n+]2CC	-27.5%	2.4%	-0.6%	-0.1%	-0.7%
O=C(c1ccccc1)C1OC1C(=O)c1ccccc1 (centres undefined)	?	0.7%	-9.7%	12.6µM*	-0.8%
O=C(c1ccc(S(=O)(=O)Cc2cc(F)ccc2F)c([N+](=O)[O-])c1)N1CCCCC1	-16.1%	0.0%	-12.2%	?	0.4%
CC(=O)c1cccc(NC(=O)c2ccc3c(=O)n4c(nc3c2)CCCCC4)c1	4.2%	24.1%	0.8%	3.2%	-0.1%
COc1ccc(CCNC(=O)/C=C\c2ccccc2)cc1OC	-15.9%	7.6%	-3.4%	-0.8%	-0.6%
CCCCC(=O)OCC(=O)Nc1ccc(C)c(F)c1	0.0%	-0.7%	10.4%	2.7%	1.1%
Cc1ccc(C)c(NS(=O)(=O)c2cc(C(=O)N3CCc4ccccc4C3)ccc2Cl)c1	18.4µM*	13.0%	-18.2%[1.84 µM]	-0.9%	0.2%
CCc1ccc(C(=O)Nc2ccc(OC)c(S(=O)(=O)N3CCCCC3)c2)cc1	7.31µM*	-2.2%	-11.3%	5.9%	-2.0%
